Screening data (PubChem)
B2AR arrestin – qHTS assay of beta-arrestin-biased ligands of beta2-adrenergic receptor; Potency, µM (highest dose often 46.1 µM), usual class: activators; beta-arrestin recruitment to beta2AR, cell-based reporter; Beta-2 adrenergic receptor (Homo sapiens), P07550; 0.02% of 330,000 active; active = well fitted activation curve with a large enough effect; inconclusive = small, poorly fitted or top-dose-only effect; note: nearly all actives have a fitted effect of over 65% in size
Giardia killer – Small Molecules that selectively kill Giardia lamblia: qHTS | Giardia lamblia trophozoite viability | activity change, % at 7.66 µM, hits read low | 0.15% of 340,000 active | AID 540267, 2011; in the data active = activity change below about -80%; inconclusive = between about -30% and that limit;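 note: parasites exposed to compound for two days anaerobically before the ATP read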
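Killing of trophozoites was scored by loss of ATP luminescence after a 48 hrs anaerobic exposure to compounds at 37 deg C, using 100 cells per well.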
DRD3 agonist – qHTS of D3 Dopamine Receptor Agonist: qHTS; D(3) dopamine receptor (Homo sapiens), P35462; D3R DiscoveRx beta-arrestin cells, luminescence, 90 min; max activation, %; 0.58% of 410,000 active; AID 652048, 2013; in the data active = max activation above about 30%
Target sequence (P35462 whole entry, looked up): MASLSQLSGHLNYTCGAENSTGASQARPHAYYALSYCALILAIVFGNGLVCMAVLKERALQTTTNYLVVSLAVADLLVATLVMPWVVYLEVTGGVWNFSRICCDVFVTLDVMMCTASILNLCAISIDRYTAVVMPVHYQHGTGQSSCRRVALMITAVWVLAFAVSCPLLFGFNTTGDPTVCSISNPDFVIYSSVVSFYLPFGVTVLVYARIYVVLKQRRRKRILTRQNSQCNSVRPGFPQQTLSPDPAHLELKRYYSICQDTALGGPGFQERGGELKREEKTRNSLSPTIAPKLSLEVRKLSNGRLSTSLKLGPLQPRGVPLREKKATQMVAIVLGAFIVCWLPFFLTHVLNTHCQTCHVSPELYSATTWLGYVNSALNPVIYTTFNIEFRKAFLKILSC
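Agonist mode: compounds and dopamine controls were applied to plated cells for 90 min at 37 degrees C after an overnight attachment at 1500 cells/well. Luminescent read-out followed 30 - 60 minutes at room temperature with DiscoveRx detection reagent.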
DRD3 antagonist – qHTS of D3 Dopamine Receptor Antagonist: qHTS | 2.5% of 360,000 active | max response, negative = inhibition, % | D(3) dopamine receptor (Homo sapiens), P35462 | D3R cells, DiscoveRx beta-arrestin luminescence, antagonist mode; stronger effect = lower value | AID 652054, 2013; in the data active = max response below about -50%; inconclusive = no clear call, values can overlap the other calls
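Cells plated overnight at 1500 cells/well, then exposed to library compounds with dopamine controls for 90 minutes at 37 degrees C. DiscoveRx reagent added for 30–60 minutes at room temperature; luminescence read, quantitative HTS format.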
Hits are given with their value; n = inactive; u = inconclusive; x = no result shown; ! = repeats disagree. Most compounds without a hit are left out; they make up all but 2.8% or so of the library.

SMILES	B2AR arrestin	Giardia killer	DRD3 agonist	DRD3 antagonist
O=C(c1ccc2c3c(cccc13)CC2)C1CCCN(Cc2ccncc2)C1 (stereo unspecified)	n	n	n	-53
Cc1[nH]n2c(=O)c(C#N)c(-c3ccccc3)nc2c1-c1ccccc1	n	n	n	-59.9
Cc1cc(C(=O)N/N=C/c2ccc(-c3cccc(Cl)c3)o2)n[nH]1	n	n	n	-61
O=c1c2c(-c3ccc(Cl)cc3)csc2ncn1/N=C/c1cccc([N+](=O)[O-])c1O	n	n	n	-60.8
CCC(Oc1ccccc1)C(=O)Nc1nnc(S(=O)(=O)N(CC)CC)s1 (stereo unspecified)	x	x	n	x
Cc1ccc([N+](=O)[O-])cc1NC(=O)C(C)N1CCCCC1 (stereo unspecified)	n	n	n	n
COc1ccc(C(=O)Nc2ccc(-c3cc(C(F)(F)F)nn3-c3ccccc3)cc2)cc1OC	x	x	59	x
CCCCCCC(C)n1[nH]c(=O)c2c(C)cc(C)nc21 (stereo unspecified)	n	n	n	n
COc1ccc2[nH]c3c(c2c1)CCN1C(=O)C(CC(=O)NCCCN(C)C)C[C@H](C(=O)N2CCCCC2)[C@@]31CCc1ccccc1 (stereo partly specified)	n	n	n	n
C=CCOC1=CS(=O)(=O)N(Cc2ccc(Br)cc2)c2ccc(Br)cc21	n	n	42	n
COc1ccc(OC)c(-c2nc(C(=O)NCCCN3CCOCC3)cc3c2[nH]c2ccccc23)c1	n	n	n	n
Cc1ccc(OC(C)C(=O)N2CCN(CCc3ccccn3)CC2)cc1C (stereo unspecified)	x	x	n	x
CCc1ccc(NC(=O)CSc2nc(-c3cccc(OC)c3)nc3c2Cc2c(CO)cnc(C)c2O3)cc1	x	x	n	x
CCCCN1C(=O)/C(=c2\sc3nc(=O)c(-c4ccccc4)nn3c2=O)c2ccccc21	n	n	n	-69
CCCCCn1c(=O)[nH]c2cc(C(=O)NCc3ccc(OC)cc3)ccc2c1=O	x	x	n	x
CC(C)NC(=O)C1CCN(c2nc3ccccc3nc2C(F)(F)F)CC1	x	x	n	x
O=C(CN1C(=O)COc2ccc(S(=O)(=O)N3CCOCC3)cc21)N1CCN(c2ccccc2F)CC1	x	x	n	x
O=C(NC1CCOC1=O)c1ccccc1 (stereo unspecified)	x	n	n	n
CCn1c(C(=O)NCCCN2CCc3ccccc3C2)cc2sccc21	n	n	n	-73.3
CCOc1ccccc1NC(=O)Cn1c(=O)n(CCCC(=O)NCCc2ccc(C)cc2)c(=O)c2ccccc21	x	x	n	x
O=C(/C=C/c1ccc(OCCCF)cc1)NCc1ccc(Cl)cc1	n	n	n	-70.3
O=C(NC1CC2CCCC(C1)N2Cc1ccccc1)c1cccc(F)c1 (stereo unspecified)	n	n	n	-106
O=C(N/N=C(\c1ccccc1)c1cccnc1)c1cccc(F)c1	n	n	n	-75
Brc1csc(C=Nc2ccc3c(c2)OCCOCCOCCOCCO3)c1	n	n	n	n
CCCCCC(C)n1[nH]c(=O)cc1N (stereo unspecified)	n	n	n	-109.4
SMILES	B2AR arrestin	Giardia killer	DRD3 agonist	DRD3 antagonist
COc1ccc(/C=C2/CSC/C(=C/c3ccc(OC)c(OC)c3)C2=O)cc1OC	x	n	n	-50.2
CCCNC(=O)C1(C)CCCN(Cc2ccc3c(c2)OCO3)C1 (stereo unspecified)	x	x	n	-55
COC(=O)c1cc2oc3ccccc3c2n1CC(=O)Nc1cccc(SC)c1	x	x	n	x
COC(=O)c1sc(N)c(C(=O)OC)c1COC(=O)c1c(C)noc1C	n	n	n	-69
CCN(CC)CC#CCC(C)(c1ccccc1)c1ccccc1	n	n	n	-55
Cc1oc(-c2ccccc2Cl)nc1CSc1nncn2c1cc1occc12	x	x	n	x
Cn1c(=O)c2c(-c3ccccc3)n3c(c2n(C)c1=O)C(c1ccccc1[N+](=O)[O-])Nc1ccccc1-3 (stereo unspecified)	x	x	n	x
COc1ccc2[nH]c3c(c2c1)CCN1C(=O)C(CC(=O)NCCN2CCOCC2)C[C@H](C(=O)N2CCCCC2)[C@@]31CCc1ccccc1 (stereo partly specified)	n	n	30	n
N#Cc1c(-c2ccc(Cl)cc2)cc(-c2cccs2)nc1SCC(=O)O	n	n	n	n
Cc1cccc(N2CCN(C(=O)/C=C/c3cccs3)CC2)c1C	n	n	43.2	n
COc1cc(N=Nc2ccc3ccccc3c2)ccc1O	n	n	n	n
COCCCNC(=O)C1CCN(Cc2cc3ccccc3n2Cc2cccc(Cl)c2)CC1	x	x	n	x
CCCN1C2CCCC1CC(NC(=O)c1ccc(OC)cc1)C2 (stereo unspecified)	n	n	n	n
COc1ccc(-c2cc(-c3ccccc3)nc(SCC(=O)Nc3ncc(C)s3)c2C#N)cc1	n	n	n	-56
CC1(OC(=O)C2CCCC2)C(=O)C=C2C=C(c3ccsc3)N(C3CC3)C=C2C1=O (stereo unspecified)	n	n	n	-64
O=C(C[C@H]1C/C=C\C[C@H](Cc2ccc(F)cc2)C(=O)O[C@@H](c2ccccc2)CNC1=O)N[C@H](CO)Cc1ccccc1	n	n	43.3	n
O=C(C=P(c1ccccc1)(c1ccccc1)c1ccccc1)c1ccccc1-c1ccccc1C(=O)C=P(c1ccccc1)(c1ccccc1)c1ccccc1	x	n	n	-89
CCCCCCCCCCCCCC[N+](C)(C)Cc1ccccc1	x	x	n	x
CN(C)c1ccc(/C=C2\CCC/C(=C\c3ccccc3)C2=O)cc1	n	n	n	n
Cc1csc2c(NC3CCN(Cc4ccccc4)CC3)ncnc12	n	n	n	-81.3
CCOc1ccc(CNC(=O)CN2N=C(c3ccccc3)CCC2=O)cc1OC	x	x	50	x
O=C(CN1C(=O)CSc2ccc(S(=O)(=O)N3CCCC3)cc21)Nc1cccc(Cl)c1	x	x	n	x
CCCc1nc2ccccc2c(C(=O)OCC(=O)N2CCc3ccccc32)c1CC	n	n	70	n
O=C(/C=C/c1cc2ccccc2o1)c1ccccc1O	n	n	n	n
O=C(CSc1nccn1Cc1ccc(F)cc1)Nc1ccc2c(c1)OCO2	x	x	n	x
Cc1ccc(NC(=O)Cn2c(=O)oc3cc(S(=O)(=O)N4CCCCC4)ccc32)c(Cl)c1	x	x	n	x
